Records with an inconclusive call do not appear. Entries that show only a call come without a potency. Calls of active or inactive are those of the source. The call rests on the fitted dose curve; in most records, active means well fitted cell-killing curve with a large enough effect; inconclusive means small, poorly fitted or top-dose-only effect; inactive means no such curve, though single readings can be large or run the other way.
test: qHTS of pediatric cancer cell lines to identify multiple opportunities for drug repurposing: Primary screen for A673 cells (AID 1347092); settings: A673 Ewing sarcoma viability, CellTiter-Glo ATP luminescence, 48 h; series mostly up to 46 µM; further: nearly all actives have a fitted effect of over 45% in size
Description: Drug repurposing or repositioning has been offered as a strategy for drug development in oncology programs. This approach has special potential for childhood cancers and other rare or orphan diseases, where the expected return on new drug development has been a disincentive to pharmaceuticals. […] In this project we exploit the poly-pharmacology of drugs to discover new indications via phenotypic screening of a panel of 19 well-characterized cell lines derived from solid tumors seen in children and adolescents. The goal is to identify approved drugs with previously unrecognized anticancer properties that has the potential to reveal new mechanisms and biological processes involved in carcinogenesis or drug resistance. We employed a titration-based paradigm (quantitative high-throughput screening or qHTS), where all compounds were tested at multiple concentrations for their effect on cell viability. Concentration-response curves (CRCs) were derived directly from the primary screen, and both potency and efficacy values were used to identify compounds with robust bioactivity profiles. We screened the NIH Chemical Genomics Center (NCGC) Pharmaceutical Collection (NPC) and Mechanism Interrogation Plate (MIPE) small molecule collections of approved and investigational compounds against these cell lines; and measured metabolically active cells after 48 hours of compound treatment as a proxy for cell viability. […] Assay Submitter: Nathalia J. Martinez, National Center for Advancing Translational Sciences, National Institutes of Health, Rockville, MD, USA; email: natalia.martinez@nih.gov. Shen, M et al. Quantitative high-throughput phenotypic screening of pediatric cancer cell lines identifies multiple opportunities for drug repurposing. Oncotarget 2017 Dec 19;9(4):4758-4772. PMID 29435139.
The cells were obtained from University of North Carolina (UNC), Pediatric Preclinical Testing Program (PPT), and Coriell Institute (CI). qHTS cell viability assay: Cells were assayed in growth media at a density of 500-1,000 cells/well. Five microliters of cells were dispensed into 1,536-well, white, solid-bottom, TC-treated plates (Greiner Bio One) using a multidrop dispenser and incubated at 37 degrees C, 5% CO2, under a humidified atmosphere for 5 hours. Twenty-three nanoliters of compounds and controls (neutral control DMSO or positive control bortezomib at final concentration of 2.3 uM) were subsequently transferred by Kalypsys pintool. For primary screens, the MIPE collection was tested at 11-point dilutions (final concentrations range from 0.78 nM to 46 µM) and the NPC collection at 8-point dilutions (final concentrations range from 0.59 nM to 46 µM). Compounds tested in follow-up screens were assayed at 11-point dilutions. Cells were incubated for 48 hours, followed by addition of 3 uL of CellTiter-Glo (Promega). After a 15min incubation at room temperature, samples were analyzed for luminescence intensity using a ViewLux High-throughput CCD imager equipped with clear filters.
Potency means the concentration at half of the fitted maximal effect.

| Compound | Potency |
| --- | --- |
| CNC[C@H](O)[C@@H](O)[C@H](O)[C@H](O)CO | inactive |
| CCOc1ncc(F)c(=O)[nH]1 | inactive |
| Nc1ccc([N+](=O)[O-])c(C(F)(F)F)c1 | inactive |
| C[N+](C)(CCOc1ccccc1)Cc1cccs1 | inactive |
| CC(=O)OC[C@H]1O[C@@H](OC(C)=O)[C@H](OC(C)=O)[C@@H]1OC(C)=O | inactive |
| O=C(O)CCC(=O)OC[C@@H](NC(=O)C(Cl)Cl)[C@H](O)c1ccc([N+](=O)[O-])cc1 | inactive |
| CC(C)C(=O)OCc1cccc(OC(=O)[C@@H]2N3C(=O)[C@@H](NC(=O)Cc4ccccc4)[C@H]3SC2(C)C)c1 | inactive |
| CCN1C(=O)c2ccccc2C1Nc1ccc(OCCN2CCCCC2)cc1 (stereo not given) | inactive |
| Cc1sccc1Br | inactive |
| O=C(COCCOCCOCC(=O)Nc1c(I)cc(I)c(C(=O)O)c1I)Nc1c(I)cc(I)c(C(=O)O)c1I | inactive |
| CCCC(=O)O[C@]1(C(=O)COC(=O)CC)CC[C@H]2[C@@H]3CCC4=CC(=O)CC[C@]4(C)[C@H]3[C@@H](O)C[C@@]21C | inactive |
| CN1C(=O)CC(C)(c2ccccc2)C1=O (stereo not given) | inactive |
| Cc1ccc(Cl)c(OCC(O)CNC(C)(C)C)c1 (stereo not given) | inactive |
| O=C1Cc2cc(Cl)ccc2N1 | inactive |
| CC(=O)N(CC(=O)N(C)C)c1ccccc1 | inactive |
| C=C(C)C(=O)OCC(O)CO (stereo not given) | inactive |
| O=C(O)c1ccccc1S | inactive |
| CCCCC(O)/C=C(C)/C=C/C=C/C(=O)N1CCCC1=O (stereo not given) | inactive |
| Nc1ccc(O)cc1 | inactive |
| O=C1CC(c2ccc(Cl)cc2)CC(=O)N1 | inactive |

| Compound | Potency |
| --- | --- |
| OC1(c2ccc(Cl)cc2)CCNCC1 | inactive |
| Cc1cnc(NS(=O)(=O)c2ccc(N)cc2)nc1 | inactive |
| Cn1c(=O)c2c(ncn2CC(=O)O)n(C)c1=O | inactive |
| c1ccc2occc2c1 | inactive |
| CCS(=O)(=O)c1ccc(OC)c(C(=O)OC)c1 | inactive |
| CC(C)NC(=O)c1ccc(C=O)cc1 | inactive |
| COC(=O)/C=C(/C)N | inactive |
| CC(=O)OCC[N+](C)(C)C | inactive |
| COC(=O)c1c(Cl)c(Cl)c(C(=O)OC)c(Cl)c1Cl | inactive |
| Cc1cccc(N(C)C(=S)Oc2ccc3c(c2)CCC3)c1 | inactive |
| CC(C)=CCNc1ncnc2c1ncn2[C@@H]1O[C@H](CO)[C@@H](O)[C@H]1O | 2660 nM (active) |
| Cc1c(N)cccc1C(F)(F)F | inactive |
| O=C(Oc1ccccc1)c1cccc(C(=O)Oc2ccccc2)c1 | inactive |
| COc1cc(NS(=O)(=O)c2ccc(N)cc2)nc(C)n1 | inactive |
| CC(=O)N(CC(O)CO)c1c(I)c(C(=O)NCCO)c(I)c(C(=O)NCC(O)CO)c1I (stereo not given) | inactive |
| CC1CC(=O)NN=C1c1ccc(NCC(C)(C)NCC(O)COc2cc(Cl)ccc2C#N)cc1 (stereo not given) | inactive |
| CCOC(=O)Cn1cccc1-c1nc(-c2ccc(OC)cc2)c(-c2ccc(OC)cc2)s1 | inactive |
| O=C(CS(=O)Cc1ccco1)NC/C=C\COc1cc(CN2CCCCC2)ccn1 (stereo not given) | inactive |
| Cc1ccccc1N1CCN(CCc2nnc3n2CCCC3)CC1 | inactive |
| CC(NC(CCc1ccccc1)C(=O)O)C(=O)N1C(=O)N(C)CC1C(=O)O (stereo not given) | inactive |

From PubChem BioAssay (NCATS)
